From PubChem BioAssay (NCI)
The panel holds about 83,000 compounds, 20% with a hit somewhere; the sample as a whole holds those more often.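 Step 1: grow cells in 96-well plates. Step 2: add test compound at a single concentration. Step 3: incubate 48 h. Step 4: record percent growth.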 The source made the active and inactive calls. The calls were made as follows: active = growth percent below 10; inactive = the rest.

Columns and labels:
Experiment in all cases: NCI-60 one-dose screen, 48 h (100 = growth as untreated, 0 = no growth, -100 = all killed)
Details in all cases: 10 µM unless noted
SR leukemia = test system: SR leukemia
RPMI-8226 leukemia = test system: RPMI-8226 leukemia
OVCAR-8 ovarian = test system: OVCAR-8 ovarian
OVCAR-5 ovarian = test system: OVCAR-5 ovarian
OVCAR-4 ovarian = test system: OVCAR-4 ovarian
SK-OV-3 ovarian = test system: SK-OV-3 ovarian
IGROV1 ovarian = test system: IGROV1 ovarian
OVCAR-3 ovarian = test system: OVCAR-3 ovarian
HS 578T breast = test system: HS 578T breast
NCI/ADR-RES ovarian = test system: NCI/ADR-RES ovarian

Measured: growth

NS(=O)(=O)c1ccc(NNC(=O)CCC(=O)c2ccccc2)cc1
inactive: SR leukemia 86.8% | RPMI-8226 leukemia 105% | OVCAR-8 ovarian 101% | OVCAR-5 ovarian 112% | OVCAR-4 ovarian 99.2% | SK-OV-3 ovarian 104% | IGROV1 ovarian 102% | OVCAR-3 ovarian 114% | HS 578T breast 94.7% | NCI/ADR-RES ovarian 109%

COc1ccc(-c2nc3cc(C)ccc3n2CC(=O)N=Nc2c(O)[nH]c3ccccc23)cc1
inactive: RPMI-8226 leukemia 59.3% | OVCAR-5 ovarian 13.8% | SK-OV-3 ovarian 47.8% | IGROV1 ovarian 59.3%
active: SR leukemia 0.97% | OVCAR-8 ovarian -58.1% | OVCAR-4 ovarian -25.3% | OVCAR-3 ovarian -33.8% | HS 578T breast 4.27% | NCI/ADR-RES ovarian -47.1%

Cc1cccc(NC(=O)CN2CCN(c3ncnc4c3cnn4-c3ccccc3)CC2)c1
inactive: SR leukemia 55.9% | RPMI-8226 leukemia 75.2% | OVCAR-8 ovarian 96% | OVCAR-5 ovarian 94.7% | OVCAR-4 ovarian 91.4% | SK-OV-3 ovarian 99.7% | IGROV1 ovarian 83.9% | OVCAR-3 ovarian 98.9% | HS 578T breast 88.2% | NCI/ADR-RES ovarian 89.4%

O=C(CN1C(=O)/C(=C/c2ccccc2F)SC1=S)N1CCOCC1
inactive: SR leukemia 27.9% | RPMI-8226 leukemia 52.8% | OVCAR-8 ovarian 93.4% | OVCAR-5 ovarian 91.9% | OVCAR-4 ovarian 73.7% | SK-OV-3 ovarian 112% | IGROV1 ovarian 100% | OVCAR-3 ovarian 52.8% | HS 578T breast 104% | NCI/ADR-RES ovarian 92%

CC1=C(C#N)C2=NNCC(c3ccccc3)=NN2C(c2ccccc2)=C1
inactive: SR leukemia 96% | RPMI-8226 leukemia 110% | OVCAR-8 ovarian 111% | OVCAR-5 ovarian 114% | OVCAR-4 ovarian 112% | SK-OV-3 ovarian 101% | IGROV1 ovarian 109% | OVCAR-3 ovarian 111% | HS 578T breast 107% | NCI/ADR-RES ovarian 112%

C=C1CC[C@@H]2[C@]3(C)COC(c4cn[nH]c4-c4cccc(Br)c4)O[C@@H]3CC[C@@]2(C)[C@@H]1C/C=C1/C(=O)OCC1O (stereo not given in full)
active: RPMI-8226 leukemia -6.49% | OVCAR-8 ovarian -42.5% | OVCAR-5 ovarian -76.2% | SK-OV-3 ovarian -33% | IGROV1 ovarian -60.2% | OVCAR-3 ovarian -97.6% | HS 578T breast 5.38% | NCI/ADR-RES ovarian -50.1%
inactive: SR leukemia 12.7% | OVCAR-4 ovarian 10.8%

S=C(Nc1ccc(OCc2nc3ccccc3[nH]2)cc1)NC1CCCCC1
inactive: SR leukemia 105% | RPMI-8226 leukemia 101% | OVCAR-8 ovarian 95.1% | OVCAR-5 ovarian 117% | OVCAR-4 ovarian 102% | SK-OV-3 ovarian 108% | IGROV1 ovarian 107% | OVCAR-3 ovarian 123% | HS 578T breast 102% | NCI/ADR-RES ovarian 106%

COc1ccc2c(c1)c(-c1cc(N)n3nc(-c4cn(C)c5ccccc45)cc3n1)cn2C
active: SR leukemia 6.15% | RPMI-8226 leukemia -14.5% | OVCAR-8 ovarian -94.4% | OVCAR-5 ovarian -38.8% | OVCAR-4 ovarian -64.2% | SK-OV-3 ovarian -79.5% | IGROV1 ovarian -40.3% | OVCAR-3 ovarian -67.4% | HS 578T breast -20.7% | NCI/ADR-RES ovarian -17.1%

COc1c(F)ccc(C(=O)Nc2ccc3nc(NC(=O)C4CCCN(S(=O)(=O)c5ccc(C(F)(F)F)cc5)C4)sc3c2)c1F (stereo not given)
inactive: SR leukemia 43.4% | RPMI-8226 leukemia 54.3% | OVCAR-8 ovarian 95.8% | OVCAR-5 ovarian 100% | OVCAR-4 ovarian 69.1% | SK-OV-3 ovarian 103% | IGROV1 ovarian 70.5% | OVCAR-3 ovarian 78.2% | HS 578T breast 51.4% | NCI/ADR-RES ovarian 80%

CC(=O)OC[C@@]1(C)C2CC[C@]3(C)C(CC=C4C5CC(C)(C)CC[C@]5(C(=O)Nc5ccc(F)cc5)CC[C@]43C)[C@@]2(C)C[C@@H](OC(C)=O)[C@@H]1OC(C)=O (stereo not given in full)
inactive: SR leukemia 27.8% | RPMI-8226 leukemia 13.5% | OVCAR-8 ovarian 36.4% | OVCAR-5 ovarian 78.7% | OVCAR-4 ovarian 30.3% | SK-OV-3 ovarian 45.1% | IGROV1 ovarian 51.9% | OVCAR-3 ovarian 42% | HS 578T breast 85.3% | NCI/ADR-RES ovarian 40.6%

CC(=O)OC[C@@]1(C)C2CC[C@]3(C)C(CC=C4C5CC(C)(C)CC[C@]5(C(=O)Nc5ccc(C)cc5)CC[C@]43C)[C@@]2(C)C[C@@H](OC(C)=O)[C@@H]1OC(C)=O (stereo not given in full)
inactive: SR leukemia 30.9% | RPMI-8226 leukemia 13.8% | OVCAR-8 ovarian 40.3% | OVCAR-5 ovarian 95.2% | OVCAR-4 ovarian 40.2% | SK-OV-3 ovarian 54.3% | IGROV1 ovarian 60.9% | OVCAR-3 ovarian 48.9% | HS 578T breast 86% | NCI/ADR-RES ovarian 40.4%

CC(=O)OC[C@@]1(C)C2CC[C@]3(C)C(CC=C4C5CC(C)(C)CC[C@]5(C(=O)Nc5cccc(C)c5)CC[C@]43C)[C@@]2(C)C[C@@H](OC(C)=O)[C@@H]1OC(C)=O (stereo not given in full)
inactive: SR leukemia 30% | RPMI-8226 leukemia 15.9% | OVCAR-8 ovarian 39.7% | OVCAR-5 ovarian 81.2% | OVCAR-4 ovarian 38.6% | SK-OV-3 ovarian 59.7% | IGROV1 ovarian 61.8% | OVCAR-3 ovarian 47.5% | HS 578T breast 77% | NCI/ADR-RES ovarian 36.2%

COc1ccc(C(=O)/C=C/c2ccc(OC)c(OCc3ccccc3)c2)cc1OC
active: RPMI-8226 leukemia 7.98% | OVCAR-8 ovarian -7.56% | NCI/ADR-RES ovarian -4.74%
inactive: SR leukemia 14.4% | OVCAR-5 ovarian 31.4% | OVCAR-4 ovarian 30.1% | SK-OV-3 ovarian 24.7% | IGROV1 ovarian 22.2% | OVCAR-3 ovarian 16.3% | HS 578T breast 18.7%
